Data from the supplement of paper PMC6555819.

Experiments:
Experiment in all cases: PBM binding z-score (relative to random genomic background probes); higher = stronger binding; sequences stand for … in GC…GCGATTGACAGCGTAGAATGAAGG
[1] = tested on: FXR:RXRa (NR concentration 270 nM, RXRa partner concentration 90 nM)
Outline: (§1)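 The probes on custom Agilent 4×180K protein-binding microarrays were double-stranded, with 34-nt variable regions bearing direct-repeat seeds, single-nucleotide variants, half-site ablations and random human genomic background sequences. Incubation lasted 1 h with ligand-free nuclear receptor dimers in PBS pH 7.4, 2% milk, 0.02% Triton X-100, 1 mM DTT, 0.2 mg/mL BSA and 0.4 mg/ml salmon testes DNA. Antibodies against each partner (one per run) detected bound dimers, and fluorescence scans were regression-normalized. Binding z-scores take the random background probes as reference.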

[2] = tested on: LXRa:RXRa (NR concentration 270 nM, RXRa partner concentration 90 nM)
Outline: as §1

[3] = tested on: LXRa homodimer (NR concentration 270 nM)
Outline: as §1

[4] = tested on: LXRb:RXRa (NR concentration 270 nM, RXRa partner concentration 90 nM)
Outline: as §1

[5] = tested on: LXRb homodimer (NR concentration 270 nM)
Outline: as §1

[6] = tested on: PPARa:RXRa (NR concentration 270 nM, RXRa partner concentration 90 nM)
Outline: as §1

[7] = tested on: PPARg:RXRa (NR concentration 180 nM, RXRa partner concentration 90 nM)
Outline: as §1

[8] = tested on: PPARg:RXRa 270nM:90nM, anti-RXR (NR concentration 270 nM, RXRa partner concentration 90 nM)
Outline: as §1

[9] = tested on: PPARg:RXRa 30nM:10nM, anti-RXR (NR concentration 30 nM, RXRa partner concentration 10 nM)
Outline: as §1

[10] = tested on: PPARg:RXRa 90nM:30nM, anti-RXR (NR concentration 90 nM, RXRa partner concentration 30 nM)
Outline: as §1

[11] = tested on: PPARg:RXRa DBDmut IVT, anti-RXR (DBD mutation: RXRa K156A/R161A, NR concentration 270 nM, RXRa partner concentration 90 nM)
Outline: as §1

[12] = tested on: PPARg:RXRa IVT, anti-PPARg (NR concentration 270 nM, RXRa partner concentration 90 nM)
Outline: as §1

[13] = tested on: PPARg DBDmut:RXRa IVT, anti-PPARg (DBD mutation: PPARg1 K132A/R137A, NR concentration 270 nM, RXRa partner concentration 90 nM)
Outline: as §1

[14] = tested on: PPARg DBDmut IVT, anti-PPARg (DBD mutation: PPARg1 K132A/R137A, NR concentration 270 nM)
Outline: as §1

[15] = tested on: PPARg homodimer (NR concentration 180 nM)
Outline: as §1

[16] = tested on: PXR:RXRa (NR concentration 270 nM, RXRa partner concentration 90 nM)
Outline: as §1

[17] = tested on: PXR homodimer (NR concentration 270 nM)
Outline: as §1

[18] = tested on: RARa:RXR (NR concentration 270 nM, RXRa partner concentration 90 nM)
Outline: as §1

[19] = tested on: RARa homodimer (NR concentration 270 nM)
Outline: as §1

[20] = tested on: RARb:RXRa (NR concentration 270 nM, RXRa partner concentration 90 nM)
Outline: as §1

| Sequence | PBM binding z-score [1] | PBM binding z-score [2] | PBM binding z-score [3] | PBM binding z-score [4] | PBM binding z-score [5] | PBM binding z-score [6] | PBM binding z-score [7] | PBM binding z-score [8] | PBM binding z-score [9] | PBM binding z-score [10] | PBM binding z-score [11] | PBM binding z-score [12] | PBM binding z-score [13] | PBM binding z-score [14] | PBM binding z-score [15] | PBM binding z-score [16] | PBM binding z-score [17] | PBM binding z-score [18] | PBM binding z-score [19] | PBM binding z-score [20] |
| --- | --- | --- | --- | --- | --- | --- | --- | --- | --- | --- | --- | --- | --- | --- | --- | --- | --- | --- | --- | --- |
| CGAACTAGGTCAGAACAGGAGAGTGAAGGATGAT | 0.927 | 0.589 | -0.174 | 0.371 | -0.252 | 3.11 | 5.25 | 4.6 | 1.34 | 3.7 | 7.25 | 7.15 | 1.13 | 1.4 | 0.511 | 0.126 | -0.235 | 0.576 | 0.206 | 2.94 |
| ATCTCTAGGTCAGACTCAGTTCAGTGAAGAACGC | 2.16 | 3.65 | 3.15 | 2.13 | 2 | 2.7 | 3.02 | 2.96 | 0.87 | 2.1 | 5.06 | 5.22 | 1.01 | 1.61 | 2.14 | 4.07 | 1.69 | 2.07 | 1.03 | 3.51 |
| TGAATGAGGTTATAAGATCAGGGACCGTTGCAAA | 1.45 | 1.26 | 0.0374 | 1.01 | -0.286 | 2.6 | 1.45 | 2.32 | 0.865 | 1.63 | 1.22 | 1.99 | 0.832 | -0.0564 | 0.812 | 0.874 | 0.0306 | 1.43 | -0.64 | 1.33 |
| GCATATAGGTAATACAAGGTAAAAGTCCGATTGT | 1.02 | 0.511 | -0.476 | -0.189 | -0.093 | 0.669 | 1.14 | 0.607 | -0.0355 | 0.325 | 3.98 | 2.51 | 0.397 | 1.1 | 0.166 | 0.0106 | -0.11 | 0.364 | 0.741 | -0.207 |
| GCTAGTTGGTCAGTTAAAGGTCACACACCGGTCG | 3.58 | 4.58 | 5.75 | 3.98 | 0.905 | 4.23 | 3.18 | 5.17 | 3.67 | 4.95 | 1.33 | 2.95 | 0.429 | 0.266 | 5.59 | 4.98 | 1.44 | 6.18 | 2.99 | 4.13 |
| CGAACTAGGTCAGCACAGGACAGTGAAGGATGAT | 1.86 | 1.18 | -0.345 | 0.466 | -0.737 | 3.51 | 6.07 | 5.31 | 2.4 | 4.32 | 7.7 | 7.61 | 0.871 | 0.245 | 1.37 | 1.42 | -0.395 | 1.03 | 0.213 | 3.65 |
| CTCGAAAGGTCGTGCTCAGTTGAGTATACCAAAC | 4.37 | 3.75 | 0.291 | 3.5 | 0.338 | 4.85 | 2.54 | 3.47 | 0.941 | 2.53 | 0.724 | 1.41 | 0.908 | 0.182 | 1.01 | 3.56 | 0.333 | 3.85 | 0.101 | 3.85 |
| ACAGACAGGTGATGATGGTAACTCAGGCTATCAT | 0.142 | -0.0671 | -0.0719 | -0.166 | -0.2 | -0.0535 | 0.679 | -0.301 | 0.191 | 0.135 | -0.209 | 0.395 | -0.375 | 0.608 | 0.0138 | 0.234 | 0.57 | 0.211 | 0.598 | 0.146 |
| CCTACTGGGCCAAAGGTCATTGTTTCCAATGCTC | 4.79 | 5.08 | 4.83 | 4.72 | 1.37 | 6.74 | 11.7 | 10.6 | 10.6 | 11.3 | 5.12 | 6.92 | 2.88 | 1.37 | 5.48 | 5.37 | 1.86 | 6.23 | 1.11 | 4.16 |
| CCAGACAGGTGAAAGGTAGCTCAGTCTGGTACGC | 0.0731 | -0.0262 | -0.504 | 0.0215 | -1.1 | 2.23 | 3.22 | 4.68 | 2.78 | 4.9 | 2.97 | 1.52 | -1.06 | -0.199 | 0.596 | -0.0966 | -0.482 | 0.905 | -0.063 | 0.738 |
| CGAACTAGGTCAAGGACGGTGAATCTCCGCACGC | 3.32 | 2.02 | 0.122 | 1.29 | -0.582 | 4.44 | 6.87 | 6.24 | 3.95 | 5.89 | 7.98 | 7.86 | 0.422 | -0.145 | 0.732 | 1.03 | -0.242 | 1.5 | -0.265 | 3.76 |
| CCTAGTTGGTCAAGGTCACACTCGCTATAGGTAC | 3.95 | 3.53 | 2.41 | 3.43 | 0.997 | 3.86 | 2.85 | 3.32 | 1.24 | 2.41 | 2.46 | 3.35 | 0.792 | 0.878 | 3.44 | 3.95 | 2.21 | 4.18 | 2.57 | 3.85 |
| CCGACTGGGGCAGAATGGTTACCATACCATCCGG | -0.449 | -0.782 | -0.449 | -0.838 | -1.2 | -0.355 | 0.778 | -0.289 | -0.329 | -0.35 | 1.42 | 0.943 | -0.354 | -1.29 | 0.0556 | -1.05 | -0.973 | -0.83 | -0.164 | 0.0446 |
| CCAACTAGGTCAAAGGTCAAAGTCGAGCCAACCA | 8.45 | 7.12 | 5.59 | 7.28 | 3.01 | 7.64 | 13.6 | 10.9 | 13.2 | 12.7 | 8.37 | 8.87 | 4.39 | 5.12 | 5.23 | 7.1 | 1.86 | 8.64 | 3.1 | 5.72 |
